Hits are enriched below; roughly 5.4% of the tested compounds scored in any of these assays.
CSC inhib: cancer stem cell viability inhibitors, primary screen, luminescence; inhibition, % at 7.5 µM; cancer stem cell-like cells viability; actives 1.1% (n = 300,000); in the data active means inhibition above about 75%; inconclusive means no clear call, values can overlap the other calls; tested in HMLE shEcad cells
ALR inh: inhibitors of human ALR sulfhydryl oxidase, primary screen, biochemical, H2O2 detection, HRP-luminol luminescence, single point | FAD-linked sulfhydryl oxidase ALR (Homo sapiens), P55789 | purified ALR, DTT oxidation | inhibition, % (no concentration beside the values) | actives 3.8% (n = 290,000) | AID 485317, 2010;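 active means mean replicate inhibition above about 79%, with every replicate also reaching it, limit read from the data; inconclusive means only one of the two criteria met; inactive means mean below limit and not every replicate reaching it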
PP5 primary: PP5 phosphatase inhibitors, primary screen, biochemical, fluorescence; Serine/threonine-protein phosphatase 5 (Homo sapiens), P53041; purified PP5c, OMFP substrate fluorescence; AID 1987, 2009; inhibition, % at 6.7 µM; actives 0.18% (n = 320,000);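 active means inhibition above the campaign's mean inhibition across all tested compounds plus 3 SD, cut at about 9.5% in these data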;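 further: 0% = DMSO only and 100% = 100 µM cantharidin control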
Target sequence (P53041 whole entry, looked up): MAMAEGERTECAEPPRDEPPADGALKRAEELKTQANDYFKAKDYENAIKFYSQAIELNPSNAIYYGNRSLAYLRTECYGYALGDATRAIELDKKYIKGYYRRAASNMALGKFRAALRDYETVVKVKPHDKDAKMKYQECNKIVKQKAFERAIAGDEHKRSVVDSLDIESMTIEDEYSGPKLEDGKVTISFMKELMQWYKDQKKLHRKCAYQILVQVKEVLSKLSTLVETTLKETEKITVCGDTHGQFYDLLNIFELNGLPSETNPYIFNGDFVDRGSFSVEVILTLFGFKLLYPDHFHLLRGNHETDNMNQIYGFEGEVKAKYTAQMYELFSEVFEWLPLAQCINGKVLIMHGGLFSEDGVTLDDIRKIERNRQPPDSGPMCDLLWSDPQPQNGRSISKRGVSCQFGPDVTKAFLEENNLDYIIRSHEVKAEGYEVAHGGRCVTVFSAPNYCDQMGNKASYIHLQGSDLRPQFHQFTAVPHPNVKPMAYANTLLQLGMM
PP1 counter: PP1-alpha phosphatase inhibitors, primary screen, counter-screen for PP5 inhibitor project, biochemical, fluorescence, OMFP substrate, single point | Serine/threonine-protein phosphatase PP1-alpha catalytic subunit (Homo sapiens), P62136 | purified PP1alpha | inhibition, % at 6.7 µM | actives 0.9% (n = 320,000) | AID 2235, 2010;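 active means inhibition above the mean inhibition of all tested compounds plus 3 SD, computed separately for each screening campaign, cut at about 15% in these data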
Calb FLC: C. albicans growth inhibition with fluconazole, primary screen, CaCi-2 strain, Alamar Blue fluorescence | C. albicans CaCi-2 (fluconazole-resistant clinical isolate) + fluconazole, 48 h | growth inhibition, % (concentration not given with the values) | actives 0.57% (n = 300,000) | AID 1979, 2009;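 active means growth inhibition above about 58% in most replicates, limit read from the data, passing the limit was not always enough; inconclusive means exactly half the replicates above a set limit; inactive means most replicates below a set limit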;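 further: all wells also contain fluconazole at 8 µg/ml as a sub-toxic cotreatment; 0% = median of DMSO wells and 100% = median of geldanamycin control wells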
Starred values were filed as active, the others as inactive; ? = inconclusive; · = no result shown.

SMILES | CSC inhib | ALR inh | PP5 primary | PP1 counter | Calb FLC
COc1cc(C)c(S(=O)(=O)N2CCCC2)cc1C(C)C | 8 | 0 | 2 | -1 | -4
CC(=O)Nc1ccc(S(=O)(=O)NNC(=O)c2ccc(C)cc2)cc1 | -3 | 8 | 1 | -4 | -19
Cc1cc2[nH]c(=S)[nH]c2cc1C | -6 | 99* | 1 | -4 | 11
Cc1ccc(S(=O)(=O)n2cc(-c3ccccc3)c3ccccc32)cc1 | 99* | -17 | 4 | -2 | ·
N#CC1=C(SCc2ccccc2)NC(=O)CC1c1ccco1 (centres undefined) | -5 | 100* | 2 | -2 | 7
COc1nccnc1NS(=O)(=O)c1ccc(NC(=S)NC(=O)c2cccc(F)c2)cc1 | -3 | 91* | 1 | 1 | 25
Cc1ccc2nc(SCC(=O)Nc3cccc(Cl)c3)nc(=O)n2c1 | -15 | 97* | 2 | 1 | 13
COc1ccc(N2CCN(C(=O)C3CCN(S(=O)(=O)c4cccs4)CC3)CC2)cc1 | -20 | 45 | -1 | -3 | 1
COc1ccc(NC2CCCN(C(=O)Cn3ccc(C)n3)C2)cc1OC (centres undefined) | -10 | 99* | 4 | -3 | 16
CCN(Cc1ccccc1)c1ccc(/C=N/N2CCOCC2)cc1 | 0 | 98* | 1 | -2 | ·
O=C(O)c1ccc(N2C(=O)CSC2=S)cc1 | -9 | 63 | -1 | 4 | 4
Cc1ccc(NC2CCCN(C(=O)CCC3=NNC(=O)CC3)C2)cc1C (centres undefined) | -1 | 98* | 3 | 4 | -4
S=C(NCCc1ccccc1)Nc1ccc(N2CCCCC2)cc1 | -4 | 46 | 3 | 6 | -18
Cc1cc(C(=O)COC(=O)C2CCN(C(=O)c3ccc(Cl)cc3)CC2)c(C)n1CC1CCCO1 (centres undefined) | · | 1 | 0 | 2 | -1
O=C(CCC(=O)Nc1ccccc1Cl)NNS(=O)(=O)c1ccc(Cl)cc1 | -6 | 9 | · | · | 111*
COc1cc(CN2CCN(S(=O)(=O)c3ccccc3)CC2)cc(OC)c1OC | -17 | -20 | 1 | -4 | -2
O=C(NCc1ccccn1)Nc1ccccc1 | · | -2 | 0 | 1 | -6
CCCc1cc(NC(=O)CCl)n(-c2ccccc2)n1 | -8 | 97* | 3 | 2 | 23
COc1ccc(CNC(=O)COC(=O)/C=C/c2ccco2)cc1 | 0 | 7 | 3 | 0 | -17
CC(Sc1nc(-c2ccc(F)cc2)cs1)C(=O)N1c2ccccc2CC1C (centres undefined) | · | -4 | 3 | 2 | -5
CSc1cc(N2CCOCC2)nc(-c2ccccc2Cl)n1 | -13 | 0 | -1 | 0 | 1
O=C(Nc1ccc(Cl)c(-c2nc3ccccc3[nH]2)c1)c1ccc2c(c1)OCO2 | 0 | -8 | 3 | 0 | -5
O=C(/C=C/c1ccc2c(c1)OCO2)Nc1c(C(=O)O)[nH]c2ccccc12 | -11 | 98* | 2 | 2 | -3
Cc1ccc(C(=O)C(NC(=O)c2ccco2)N2CCOCC2)cc1 (centres undefined) | -6 | -9 | 2 | -1 | 2
Cc1c(OCC(=O)NC(Cc2ccc(Cl)cc2)C(=O)O)ccc2c(-c3ccccc3)cc(=O)oc12 (centres undefined) | 14 | 4 | -8 | 17* | -4
SMILES | CSC inhib | ALR inh | PP5 primary | PP1 counter | Calb FLC
N#C/C(=N\Nc1ccc(F)cc1)C(=N)N1CCCCC1 | 6 | 64 | 3 | -4 | -12
O=C(CCCC(=O)Nc1cccc(Br)c1)N/N=C/c1cc([N+](=O)[O-])ccc1O | -7 | 1 | 0 | 16* | 7
Fc1ccc(CSc2ccc3nnc(-c4ccccn4)n3n2)cc1 | 29 | 8 | -1 | 13 | -19
O=C(CCNC(=O)c1ccccc1Cl)NNC(=O)c1ccccc1O | 39 | 1 | -1 | -4 | -12
CCOC(=O)c1c(C)[nH]c(N=Nc2ccccc2)c1C | · | 87* | 2 | 8 | -13
COc1ccc2c(/C=N/NS(=O)(=O)c3ccc(C)cc3)c[nH]c2c1 | -16 | 89* | 0 | 0 | 11
Cc1c(O)cc2n(c1=O)-c1ccc(Cl)cc1C2(C)C | · | -2 | 2 | -3 | 109*
CCCC(=O)Nc1ccc(Nc2ccccc2)cc1 | -10 | 99* | 1 | -2 | -11
O=S(=O)(Nc1ccc(O)c2ccccc12)c1cccs1 | · | 99* | 3 | -3 | 38
CCCCCCSc1cc(-c2nc3ccc(Cl)cn3c2NC2CCCCC2)ccc1OC | 24 | -7 | 2 | -2 | -9
CCOC(=O)C(=O)Nc1ccc(F)cc1 | 4 | -1 | -2 | -2 | 3
CC(=O)Nc1ccccc1-c1nnc(SCc2ccccc2Cl)[nH]c1=O | -13 | 99* | 1 | 2 | -2
COc1ccc(C2CC(c3ccccc3)=NN2c2ccc(Cl)c(C(=O)O)c2)cc1 (centres undefined) | -2 | 98* | -1 | 4 | 42
CSC(=NC#N)N1CCN(c2cccc(Cl)c2)CC1 | 2 | 94* | 3 | 2 | 51
Cc1onc(-c2ccccc2Cl)c1C(=O)NC(=S)Nc1ccccc1C(N)=O | -1 | 95* | 0 | 1 | -8
CSc1nnc(Cc2sc(-c3ccccc3)nc2-c2ccccc2)o1 | 8 | -1 | 1 | -1 | 19
CCOc1cc(/C=N/NC(=O)Nc2ccccc2)ccc1O | -5 | 99* | 2 | -2 | -2
CC(C)Cc1c2c([nH]c(=S)c1C#N)CCCC2 | 1 | · | 2 | 1 | 18
CCC(=O)N1CCc2cc(S(=O)(=O)NC(Cc3ccccc3)C(=O)NC3CCCC3)ccc21 (centres undefined) | -12 | 19 | 3 | -4 | 11
Cc1ccc(OCCC(=O)OCC(=O)NC2CCCC(C)C2C)cc1 (centres undefined) | 9 | 14 | · | · | ·
O=C(CN1CCN(c2ccccc2)CC1)N1CCN(c2ccccc2)CC1 | 1 | 99* | 7 | -5 | 3
S=c1nc[nH]c2nc[nH]c12 | 84* | 9 | 1 | 0 | -6
CC(=O)Oc1cc(O)c2c(c1)OC(c1ccc(OC(C)=O)c(OC(C)=O)c1)C(OC(C)=O)C2=O (centres undefined) | -1 | 89* | 1 | 1 | -12
O=C1c2ccccc2C(=O)N1CC#CCN1CCN(C(c2ccccc2)c2ccccc2)CC1 | 96* | · | 2 | 0 | 9
CN(C)c1ccc(-c2nc3cnccn3c2Nc2ccc3c(c2)OCCO3)cc1 | -15 | 98* | 3 | -4 | -6

Assay outcomes (PubChem)
